# A selection: hits, their analogues and other compounds. The true share with any hit is near 17%.
# TDP1 inh: TDP1 (human) enzyme inhibition; 0.28% of 350,000 active; Potency, µM (top dose mostly 130 µM), for the others: at the top dose activity change, negative = inhibition, actives largely listed as inhibitors; recombinant TDP1, AlphaScreen DNA substrate cleavage; Q9NUW8; AID 485290; note: % is set by controls: 0 for no effect and ±100 for the full control effect; nearly all actives have a fitted effect of over 40% in size
# Target sequence (Q9NUW8 whole entry, looked up): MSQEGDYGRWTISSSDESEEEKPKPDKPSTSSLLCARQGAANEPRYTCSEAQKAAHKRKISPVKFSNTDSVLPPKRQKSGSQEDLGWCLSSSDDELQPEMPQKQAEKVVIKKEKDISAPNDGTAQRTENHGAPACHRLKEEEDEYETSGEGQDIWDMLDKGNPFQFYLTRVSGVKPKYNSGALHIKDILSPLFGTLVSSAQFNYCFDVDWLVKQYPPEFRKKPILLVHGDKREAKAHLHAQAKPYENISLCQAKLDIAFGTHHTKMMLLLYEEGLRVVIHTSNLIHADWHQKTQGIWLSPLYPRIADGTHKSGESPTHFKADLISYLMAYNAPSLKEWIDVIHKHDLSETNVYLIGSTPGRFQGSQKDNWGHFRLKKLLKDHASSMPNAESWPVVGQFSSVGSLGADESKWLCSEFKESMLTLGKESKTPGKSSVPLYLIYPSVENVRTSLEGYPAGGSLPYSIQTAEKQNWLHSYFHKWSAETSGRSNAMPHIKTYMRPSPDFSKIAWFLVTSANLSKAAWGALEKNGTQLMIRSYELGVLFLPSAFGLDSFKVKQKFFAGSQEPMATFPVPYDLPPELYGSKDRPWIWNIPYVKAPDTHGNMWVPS
#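 Enzyme-compound mixtures sat 15 min at room temperature, followed by a 5 min reaction with 15 nM final substrate and 10 min with AlphaScreen beads. Recombinant human Tdp1 was used at 1 nM final.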
# TDP1 cell noCPT: qHTS for Inhibitors of human tyrosyl-DNA phosphodiesterase 1 (TDP1): qHTS in cells in absence of CPT | 15% of 420,000 active | DT40 Tdp1-/- hTDP1 cells, no CPT, ATP luminescence, 48 h | AID 686978, 2013 | Potency, µM (highest dose often 46.2 µM), for inactives: at the top dose activity change, negative = growth inhibition, most hits filed as inhibitors; note: % is set by controls: 0 for no effect and ±100 for the full control effect; nearly all actives have a fitted effect of over 55% in size
#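 Chicken DT40 Tdp1-/- cells stably complemented with human TDP1 were seeded at 400 cells/well with DMSO in place of 20 nM camptothecin. After compound pinning, cells grew at least 48 hr at 37 °C; viability read by CellTiter-Glo luminescence.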
# TDP1 cell CPT: growth inhibition of DT40 Tdp1-/-;hTDP1 cells with camptothecin (screen for TDP1 inhibitors); Potency, µM (series often up to 46.2 µM), without a hit: top-dose activity change, negative = growth inhibition, usual class: inhibitors; AID 686979; 12% of 420,000 active; chicken DT40 Tdp1-/-;hTDP1 cells + 20 nM CPT, ATP luminescence, 48 h; note: % is set by controls: 0 for no effect and ±100 for the full control effect; nearly all actives have a fitted effect of over 55% in size
#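 Chicken DT40 Tdp1-/- cells stably complemented with human TDP1 were seeded at 400 cells/well in medium containing 20 nM camptothecin, exposed to pin-transferred compounds, and grown at 37 °C for at least 48 hr. Viability was read as ATP luminescence.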
# ClpP mod: qHTS Assay for Activators of ClpP | 1.9% of 340,000 active | ATP-dependent Clp protease proteolytic subunit (Bacillus subtilis (strain 168)), P80244 | purified B. subtilis ClpP, FRET peptide cleavage, 20 min | AID 651965, 2013 | Potency, µM (series often up to 57.5 µM), without a hit: at the highest dose activity change, negative = active; active = well fitted falling curve with a large enough effect; inconclusive = small, poorly fitted or top-dose-only effect; inactive = no such curve, though single readings can be large or run the other way; note: the source files actives as falling curves though it sought activators and does not explain the sign; nearly all actives have a fitted effect of over 65% in size
#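 ClpP 10 microg/mL final, pH 8 Tris/KCl buffer with BSA, glycerol, Tween-20; compound pinned in; FRET-FV substrate; RT 20 min; Ex320/Em430; ΔFRET vs ADEP 5.8 microM, DMSO, no enzyme.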
# * = called active by the depositor; ? = inconclusive; nt = no result shown; ! = a repeat was not active; [ ] = remark or other dose. Unless noted, calls come from the whole dose curve; as a rule, active = well fitted curve in the direction sought with a large enough effect; inconclusive = small, poorly fitted or top-dose-only effect, or another doubt; inactive = no such curve, though single readings can be large; an effect the other way counts as inactive or inconclusive. Potency is the fitted concentration of half-maximal effect.
SMILES,TDP1 inh,TDP1 cell noCPT,TDP1 cell CPT,ClpP mod
Cc1csc(NC(=O)CSc2nc3[nH]ncc3c(=O)[nH]2)n1,6.9%,29.1µM*,?,-1.2%
CN(C)CCNc1nc(-c2ccccc2F)c2sccc2n1,nt,-29.1%,?,4.5%
O=S(=O)(NCCSc1ccccc1)c1ccc(F)cc1,6.6%,18.4µM*,?,-1.1%
O=C(CSc1ccccn1)N1CCNC1=O,-0.5%,3.6%,25.5%,0.1%
Cc1ccsc1CN(C(=O)c1oc2ccccc2c1C)C1CCS(=O)(=O)C1 (stereo not given),4.9%,5.17µM*,8.2µM*,0.2%
O=C(c1cccc(S(=O)(=O)N2CCCC2)c1)N1CCCC(C(F)(F)F)C1 (stereo not given),3.3%,-17.1%,-20.7%,28.2µM*
COc1ccc(OC)c(CNC(=O)c2cc(-c3ccc(Cl)s3)nc3ccccc23)c1,-0.9%,9.2µM*,14.6µM*,47.6%
O=C(c1ccc(Cl)c(S(=O)(=O)N2CCCC2)c1)N1CCN(c2ccc(F)cc2)CC1,-8.6%,13µM*,?,nt
FC(F)(F)c1cc(-c2cccs2)nc(-n2cc(Cl)cn2)n1,4.6%,-23.7%,-16.3%,31.6µM*
C=CCNc1nc(Nc2ccc(OC)c(OC)c2)c2sc(-c3ccccc3)cc2n1,nt,1.64µM*,1.84µM*,-9.4%
COc1ccc(NC(=O)c2sc3nc(-c4cc5ccc(OC)cc5oc4=O)[nH]c(=O)c3c2C)cc1,5.2%,-14.1%,-11.6%,?
O=C(Cc1ccccc1)N(Cc1cccnc1)c1nc2c(F)cccc2s1,-2.6%,?,?,-1.0%
O=C(NCc1cnc2ccccn12)C1CCC(=O)N(Cc2ccccc2F)C1 (stereo not given),3.8%,0.0%,-7.4%,31.6µM*
CCc1nc(C)cn1S(=O)(=O)c1cc(C)c(OC)c(C)c1C,1.4%,10.3µM*,8.2µM*,-0.5%
C[C@H](NC(=O)c1ncn(Cc2ccccc2)c1C(=O)N[C@@H](C)c1ccccc1)c1ccccc1,0.0%,?,?,-1.8%
COc1ccc(C(=O)/C=C/c2ccsc2)cc1CSCC(=O)O,-18.7%,11.6µM*,9.2µM*,0.8%
CCc1nc2ccc(C(=O)NCc3ccc(OC)cc3)cn2c1N(C)CCC(C)C,nt,23.1µM*,?,0.2%
CC1=C(C(=O)Nc2ccccc2)C(c2cc(Br)ccc2F)n2ncc(C(=O)Nc3ccccc3)c2N1 (stereo not given),5.3%,?,?,3.8%
COc1ccc(C(=O)c2c[nH]c(C(=O)N=CN(C)C)c2)cc1,-8.9%,-28.6%,-12.8%,nt
COc1ccc(-c2nc(CC(=O)O)cs2)cc1,-1.8%,-24.5%,2.2%,22.4µM*
O=C(CSc1ncc(-c2ccc(Cl)cc2)[nH]1)Nc1ccccc1F,-2.1%[12.3 µM],?,?,-0.7%
Cc1cccc(NC(=S)NN(Cc2ccccc2)c2ccccc2)c1C,5.9%,15.8µM*,25.1µM*,-0.9%
Cc1cc2nc(C3CCCCC3)c(CC(C)(C)C)n2c(C)c1Br,nt,?,?,-1.5%
O=C(CN(c1ccccc1)S(=O)(=O)c1ccccc1)NCCSc1ccccn1,7.7%,-2.7%,0.8%,nt
COc1cccc(C2c3[nH]c4ccccc4c3C[C@H]3C(=O)N(C4CCN(Cc5ccccc5)CC4)CC(=O)N23)c1 (stereo not given in full),nt,?,23.1µM*,-8.5%
SMILES,TDP1 inh,TDP1 cell noCPT,TDP1 cell CPT,ClpP mod
COc1ccc(C(=O)NCC(c2cccnc2)N2CCN(c3ccccc3F)CC2)cc1OC (stereo not given),2.6%,?,?,-2.1%
O=C(NCc1cccnc1)/C(=C/c1ccc(-c2cccc(C(F)(F)F)c2)o1)NC(=O)c1ccccc1,7.8%,18.4µM*,13µM*,-16.4%
S=C(Nc1ccccc1)NC1CCN(Cc2ccccc2)CC1,2.5%,?,-19.4%,nt
O=[N+]([O-])c1ccc2c(c1)N([O-])C1(CCCCC1)[N+]2=O,6.0%,?,25.9µM*,nt
CCc1nc2ccc(C(=O)Nc3cccc(OC)c3)cn2c1N(CC)CCOC,nt,18.4µM*,13µM*,0.7%
COc1ccc(/C=C2/NC(=O)CNC2=O)cc1,nt,-0.5%,-5.2%,0.6%
CCNc1ncc2nc(-c3cn(C)c4ccccc34)c(=O)n(Cc3ccc(F)cc3)c2n1,nt,-12.5%,-8.9%,nt
O=C(CC[C@H]1O[C@@H](n2ccc(=O)[nH]c2=O)[C@H](O)[C@@H]1O)NCC1CCCO1 (stereo not given in full),nt,-1.9%,-6.3%,0.8%
CC(=O)N1CCCc2cc(S(=O)(=O)N3CCN(c4ccc(F)cc4)CC3)ccc21,1.1%,16.4µM*,23.1µM*,0.0%
Cc1cncc(NCc2ccc3c(c2)OCO3)n1,nt,?,-24.7%,-18.1%
Cn1c(-c2ccc(F)c(F)c2)cc2onc(-c3ccccc3)c2c1=O,nt,23.1µM*,16.4µM*,?
COc1ccccc1CNc1nc(Nc2ccccc2OC)c2sccc2n1,nt,4.61µM*,5.8µM*,-7.4%
COc1ccc(NC(=O)c2ccc(S(=O)(=O)N3CCCCC3)cc2)cc1OC,0.3%,?,?,3.4%
CNS(=O)(=O)c1cc(-c2nnc(Nc3cc(C)ccc3C)c3ccccc23)ccc1C,-1.3%[12.3 µM],20.6µM*,20.6µM*,?
COc1ccccc1C(=O)NCC1(c2ccccc2)CCCC1,-5.1%,?,16.4µM*,-0.4%
O=C(NCCOc1nc(N2CCOCC2)nc(N2CCOCC2)n1)Nc1ccccc1,3.8%,?,-25.9%,-1.9%
COc1ccc(/C(=C\C(=O)O)c2nccc3cc(OC)c(OC)cc23)cc1OC,5.0%,-9.1%[9.04 µM],9.2%[9.04 µM],nt
C/C(Cc1ccccc1)=N\NC(=O)c1ccccn1,0.6%,-3.6%,19.0%,-0.4%
COc1ccc(NCc2n[nH]c(=O)c3ccccc23)cc1,2.8%,?,?,-3.6%
Cc1ccc(NCCC(=O)c2ccccc2)cc1Cl,5.8%,14.6µM*,10.3µM*,-0.7%
COc1ccc(CCN2C(=O)C(Oc3ccccc3C)C2c2ccc3c(c2)OCO3)cc1 (stereo not given),2.3%,16.4µM*,14.6µM*,-0.7%
CCCCC(CC)COCC1CO1 (stereo not given),12.1%,nt,nt,nt
CCOC(=O)CSc1nc(=O)n2cc(C)ccc2n1,2.3%,-15.3%,2.8%,nt
CN1C(=O)/C(=C/c2cccc(Cl)c2)Sc2ccc(C(=O)N3CCOCC3)cc21,6.9%,?,?,0.5%
COc1ccccc1-c1nnc(Sc2nc([N+](=O)[O-])nn2C)o1,2.0%,16.4µM*,?,-0.7%
